# Hits are enriched below; roughly 10% of the tested compounds scored in any of these assays.
# HEK293 tox – kills HEK 293 cells; 6.6% of 94,000 active; AID 1345083; Potency, µM (series often up to 115 µM), for inactives: at the top dose activity change, negative = cytotoxicity, hits mostly inhibitors; HEK 293 viability, ATP luminescence (CellTiter-Glo), 48-72 h; further: on the % scale 0 is the no-effect control and ±100 the full control effect; nearly all actives have a fitted effect of over 60% in size
#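 Luminescence from cellular ATP, measured with CellTiter-Glo, indicates HEK 293 viability. Cells plated at 250 cells/well are treated with compound for 48 or 72 hr at 37 degree Celsius before reagent addition.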
# FLuc inh-1 – inhibitors of firefly (Photinus pyralis) luciferase; P08659; 2.5% of 76,000 active; purified P. pyralis luciferase, luminescence, biochemical; Potency, µM (titrated, usually from 115 µM), actives largely listed as inhibitors; AID 1347043; further: on the % scale 0 is the no-effect control and ±100 the full control effect; nearly all actives have a fitted effect of over 65% in size
#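 Biochemical qHTS: compound (6-point titration) added to 10uM D-luciferin plus 10uM ATP in Tris acetate pH 7.5 buffer with Mg, Tween-20 and BSA, then purified enzyme at 10nM; light output imaged.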
# NIH3T3 tox – kills NIH 3T3 cells; NIH 3T3 viability, CellTiter-Glo ATP luminescence, 48-72 h; Potency, µM (series often up to 96.7 µM), for the others: at the highest dose activity change, negative = cytotoxicity, usual class: inhibitors; 4.3% of 94,000 active; further: on the % scale 0 is the no-effect control and ±100 the full control effect; nearly all actives have a fitted effect of over 55% in size
#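 Cells were seeded at 400 per well, treated with pin-transferred compound, and kept 48 or 72 hr at 37 °C before CellTiter-Glo addition and luminescence imaging of cellular ATP.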
# hNpr1 antagonist – human Npr1 receptor antagonism; P16066; HEK293 hNpr1 GloSensor cGMP, ANP-stimulated luminescence; Potency, µM (series often up to 46.3 µM), for inactives: at the top dose activity change, negative = inhibition, hits mostly inhibitors; 1.6% of 76,000 active; calls by dose curve; further: on the % scale 0 is the no-effect control and ±100 the full control effect; nearly all actives have a fitted effect of over 60% in size
#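 HEK293 cells stably expressing human Npr1 and cGMP GloSensor pGS-40F, loaded 2 h with 2% GloSensor reagent, given compound 30 min at room temperature. Luminescence read before and 20 min after 0.1 nM hNppA.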
# GPT2 inhibitor – inhibitors of human GPT2 alanine aminotransferase; Recombinant GPT2, coupled pyruvate oxidase/HRP Amplex Red fluorescence; Potency, µM (titrated, usually from 57.7 µM), for inactives: top-dose activity change, negative = inhibition, actives largely listed as inhibitors; 0.25% of 100,000 active; AID 1671188; further: on the % scale 0 is the no-effect control and ±100 the full control effect; nearly all actives have a fitted effect of over 60% in size
#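 Fluorescence of coupled pyruvate oxidase/HRP/Amplex Red system (50uM Amplex, 30 min, dark) reports pyruvate formed by GPT2. Enzyme reaction: 10ng/uL GPT2, 2mM L-alanine, 250uM a-KG, 30 min room temperature, pH 7.5; 50uM AOA control.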
# FLuc SDR -ATP – firefly luciferase binding stabilization, ATP absent; 7.8% of 1,300 active; Purified FLuc-C-HiBiT, Nano-Glo HiBiT luminescence, no ATP; Potency, µM (titrated, usually from 32.7 µM), inactives show at the highest dose activation (signal gain), actives largely listed as activators; shares compounds with FLuc inh-1; further: nearly all actives have a fitted effect of over 55% in size
# FLuc SDR ATP – stabilizes firefly luciferase with ATP present. 8.7% of 1,300 active. purified FLuc-C-HiBiT + ATP, HiBiT complementation luminescence. shares compounds with FLuc inh-1. Potency, µM (doses to about 32.7 µM), without a hit: at the highest dose activation (gain of signal), most hits filed as activators;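 further: signal reports ligand binding via conformational change of the enzyme rather than luciferase catalysis; % of control where 0% means no effect; nearly all actives have a fitted effect of over 55% in size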
# FLuc inh-2 – inhibitors of firefly luciferase enzymatic activity. AID 1963320. Potency, µM (titrated, usually from 32.7 µM), inactives show top-dose activity change, negative = inhibition, hits mostly inhibitors. purified FLuc-C-HiBiT enzyme, luciferin luminescence. shares compounds with FLuc inh-1. 42% of 1,300 active; further: on the % scale 0 is the no-effect control and ±100 the full control effect; nearly all actives have a fitted effect of over 70% in size
# * marks the source's active call; other numbers are inactive results; i = inactive; ? = inconclusive; nt = not tested or not shown; [ ] = another dose, or the depositor's remark. Unless noted, the call rests on the fitted dose curve; in most records, active means well fitted curve in the direction sought with a large enough effect; inconclusive means small, poorly fitted or top-dose-only effect, or another doubt; inactive means no such curve, though single readings can be large; an effect the other way counts as inactive or inconclusive. Potency means the concentration at half of the fitted maximal effect.
SMILES,HEK293 tox,FLuc inh-1,NIH3T3 tox,hNpr1 antagonist,GPT2 inhibitor,FLuc SDR -ATP,FLuc SDR ATP,FLuc inh-2
CCOc1ccccc1CN1CCC2(CCN(C(=O)Cc3cccc(Cl)c3)CC2)Oc2ccccc21,-18.1%,i,-12.0%,-0.7%,i,nt,nt,nt
O=S(=O)(Cc1ccccc1)N1CCCC1Cc1noc(-c2cnccn2)n1 (centres undefined),i,nt,1.0%,nt,-1.6%,nt,nt,nt
COc1cccc(C(=O)Nc2ccc3nc(SCC(=O)N4CCOCC4)sc3c2)c1,nt,nt,nt,nt,nt,?,21.2%,9.89µM*
Cc1ccc(Cn2c(C3CCN(C(=O)c4cccc(C(F)(F)F)c4)CC3)n[nH]c2=O)cc1,?,i,?,0.0%,0.1%,nt,nt,nt
Cc1cccc([C@H]2C[C@@H](O)[C@@H](O)[C@@H]2NC(=O)c2ccccc2)c1,4.3%[172 µM],i,-11.4%[174 µM],-1.1%[70.6 µM],-4.7%[88.5 µM],nt,nt,nt
CC(C)COc1ccc(C(=O)Nc2onc3c2CCCC3)cc1,nt,nt,nt,nt,nt,27.8%,?,1.97µM*
COc1ccc(NC(=O)[C@@H]2C[C@@H](c3cccc(C(F)(F)F)c3)N(C)C2)cc1,?,i,?,-29.4%[70.6 µM],-1.5%[88.5 µM],nt,nt,nt
Oc1ccccc1CN1CCNc2cc(-c3ccccc3)ncc2C1,79.4µM*,2.51µM*,79.4µM*,-28.6%[70.6 µM],4.4%[88.5 µM],?,14.4%[49.3 µM],?
CCC1=C(C(=O)OC)C(c2ccccc2C)N2C(CC(=O)NC3CC3)=CSC2=N1 (centres undefined),?,i,-32.7%,-20.9%,-11.3%,nt,nt,nt
O=C(c1ccc(F)cc1)N1CC(c2noc(-c3ccccc3)n2)C1,-11.8%,i,-14.5%,0.0%,4.7%,nt,nt,nt
Cc1cc(C)cc(Nc2nc(C)cc(=O)n2CC(=O)Nc2ccc(Br)cc2)c1,?,i,?,?,?,nt,nt,nt
CC(C)(Oc1ccc(-c2nc3cc(Cl)ccc3s2)cc1)C(=O)O,nt,nt,nt,nt,i,?,?,8.81µM*
O=C(Nc1cccc(-c2ccc(N3CCOCC3)nn2)c1)Nc1ccc2c(c1)CCC2,?,0.891µM*,-11.5%,?,i,25.9%,?,2.79µM*
COc1ccc(C2(C(=O)N3CCCN(S(=O)(=O)c4ccccc4)CCC(=O)NCC3)CC2)cc1,-3.0%,i,?,-12.6%,i,nt,nt,nt
Cc1ccc(NC(=O)Nc2ccc(C)n(CC(=O)N3CCC(C)CC3)c2=O)cc1,?,4.47µM*,-16.6%,-18.0%,i,?,?,3.94µM*
CC(=O)N1CCN(c2ncccc2-c2cc(-c3ccccc3)nc3c(C)noc23)CC1,-23.6%[172 µM],i,?,1.8%[70.6 µM],3.7%[88.5 µM],nt,nt,nt
COc1ccc(OC)c(S(=O)(=O)N2CCCC2c2nncn2Cc2ccncc2)c1 (centres undefined),18.2%,i,i,0.5%,1.3%,nt,nt,nt
COCCn1c(=O)c(C(=O)N2CCN(C(=O)c3ccc(F)cc3)CC2)nc2cccnc21,2.5%,nt,0.4%,nt,0.0%,nt,nt,nt
O=C(c1ccc(C(F)(F)F)cc1)N1CCc2nc(-c3ccccc3)nc(-c3ccc(Cl)cc3)c2C1,?,i,?,5.2%,-1.7%,12.0%,9.7%,2.4%
O=C1c2cnc(-c3ccccc3C(F)(F)F)nc2OCCN1Cc1ccccc1,?,i,-29.3%[138 µM],-1.4%[70.6 µM],-12.4%[88.5 µM],nt,nt,nt
Cc1cc(-c2cc3c(cn2)CN(Cc2cnc[nH]2)CCN3)ccn1,nt,nt,nt,nt,nt,28.8%[49.3 µM],19.0%[49.3 µM],18µM*
CN1C(=O)CC(C(=O)O)C12CCN(Cc1cccc(C(=O)O)n1)CC2 (centres undefined),-5.5%,i,-5.7%,7.3%,-9.5%,nt,nt,nt

# Screening data from PubChem BioAssay.
